Screening results as filed in PubChem BioAssay.
The list is not random: actives were taken first. Their share in the collection is about 4%.
Mtb bLac sens: beta-lactam sensitization of Mtb H37Rv, H37Rv | M. tuberculosis H37Rv growth with meropenem, percent inhibition | actives 0.27% (n = 330,000) | AID 434955, 2010 | inhibition, % at 25 µM; call rule not given here;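 note: growth measured after seven days incubation then overnight dye step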
RecA splice inh: Mtb RecA intein splicing inhibitors, primary screen, biochemical, fluorescence, HTS; Protein RecA (Mycobacterium tuberculosis (strain ATCC 25618 / H37Rv)), P9WHJ3; actives 0.75% (n = 290,000); AID 2221, 2009; cell-free RecA intein splicing; inhibition, % (test concentration not listed); in the data active = inhibition above about 30%
Mtb FBA inh: Mtb FBA enzyme inhibitors, primary screen, biochemical, fluorescence, strain H37Rv; Fructose-bisphosphate aldolase (Mycobacterium tuberculosis (strain ATCC 25618 / H37Rv)), …; purified M. tuberculosis FBA, fluorescence read-out; inhibition, % at 1 µM; actives 2.3% (n = 360,000); AID 588726, 2011
GDH-TPI counter-1: GDH-TPI coupling enzyme inhibitors, primary screen, artefact control for M. tuberculosis FBA inhibitor project, biochemical, absorbance, full deck; GDH-TPI coupled enzyme counterscreen, NADH absorbance; inhibition, % at 4.8 µM; actives 1.2% (n = 360,000); AID 588335, 2011; in the data active = inhibition above about 30%
Rv3671c inh: Rv3671c serine protease inhibitors, primary screen, biochemical, fluorescence polarization, M. tuberculosis H37Rv; inhibition, % at 5.96 µM; actives 0.048% (n = 320,000); in the data active = inhibition above about 38%;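 note: extracellular domain of Rv3671c used as enzyme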
UGM FP inh: M. tuberculosis UGM enzyme inhibitors, primary screen, biochemical, fluorescence polarization, single point. actives 0.06% (n = 320,000). UDP-galactopyranose mutase (Mycobacterium tuberculosis (strain ATCC 25618 / H37Rv)), …. inhibition, % at 10 µM. purified UGM, fluorescence polarization probe displacement; in the data active = inhibition above about 10%, passing the limit was not always enough
Target sequence (P9WIQ1 whole entry, looked up): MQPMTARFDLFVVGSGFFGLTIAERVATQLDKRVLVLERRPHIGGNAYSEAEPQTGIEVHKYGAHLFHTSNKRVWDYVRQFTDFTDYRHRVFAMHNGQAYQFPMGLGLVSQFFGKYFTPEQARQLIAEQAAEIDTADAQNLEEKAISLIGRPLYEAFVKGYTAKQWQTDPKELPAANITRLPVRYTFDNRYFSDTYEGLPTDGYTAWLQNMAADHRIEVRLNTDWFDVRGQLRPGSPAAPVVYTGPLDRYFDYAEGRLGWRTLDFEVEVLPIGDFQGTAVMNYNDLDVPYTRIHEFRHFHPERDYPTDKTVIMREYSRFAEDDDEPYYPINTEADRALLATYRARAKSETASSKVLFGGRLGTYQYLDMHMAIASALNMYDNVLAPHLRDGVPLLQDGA
Mtb FBA inh conf: M. tuberculosis aldolase blockers, biochemical, fluorescence, strain H37Rv, confirmation. shares compounds with Mtb FBA inh. purified M. tuberculosis FBA, fluorescence read-out. inhibition, % at 1 µM. actives 78% (n = 5,600). AID 651616, 2012
GDH-TPI counter-2: GDH-TPI coupling enzyme inhibitors, artefact control for M. tuberculosis FBA inhibitor project, biochemical, fluorescence, high throughput; shares compounds with Mtb FBA inh; GDH-TPI coupled enzyme counterscreen; inhibition, % at 1 µM; actives 81% (n = 5,600); AID 652141, 2013; in the data active = inhibition above about 10%
Large screens that a line does not name were inactive (follow-up assays come after a bar, where shown). Cut-off read from the data, not from the text of the source, unless noted: active = inhibition above about 27%; inactive = the rest.

COc1ccc(-c2ccc(C(=O)NC3CCCCC3)c3occc23)c(C)c1	none (no result: Mtb bLac sens, RecA splice inh, Rv3671c inh, UGM FP inh)
CC1(C)Oc2ccc3ccc(=O)oc3c2/C(=C/O)C1=O	Mtb FBA inh 43.5 | Mtb FBA inh conf 153.5 | GDH-TPI counter-2 119.2
COc1cccc(N(CC(=O)NC2CCCCC2)C(=O)CCC(=O)Nc2nccs2)c1	none
O=c1cc(CCl)[nH]c2nc3ccccc3n12	Mtb FBA inh 47 | Mtb FBA inh conf 169 | GDH-TPI counter-2 112
Cc1cc(C)n2cc(CSc3ncccc3C(=O)O)nc2n1	Mtb FBA inh 81.6 | Mtb FBA inh conf 199.3 | GDH-TPI counter-2 179.4
COc1ccc2[nH]c(-c3ccccc3)cc2c1	Mtb FBA inh 99.6 | Mtb FBA inh conf 90.7 | GDH-TPI counter-2 71.5
N#Cc1ccc(CN2CCN(C(=O)C3CC(=O)N(c4ccccc4F)C3)CC2)cc1 (stereo unspecified)	none (no result: RecA splice inh)
O=C1NC(C2CC3C=CC2C3)Nc2ccccc21 (stereo unspecified)	Mtb FBA inh 63.1 (no result: Mtb bLac sens, RecA splice inh, Rv3671c inh, UGM FP inh) | Mtb FBA inh conf active | GDH-TPI counter-2 172.1
N#Cc1ccc(C(=O)Nc2cc(S(=O)(=O)N3CCOCC3)ccc2N2CCOCC2)cc1	none (no result: Mtb bLac sens, RecA splice inh, Rv3671c inh, UGM FP inh)
CN(C)c1ccc(/C=C(\C#N)C(=O)NCc2ccco2)cc1	none (no result: Mtb FBA inh, GDH-TPI counter-1, UGM FP inh)
COc1ccccc1N(C)c1cc2c(c3c1ccn3C)C1CCC2O1 (stereo unspecified)	none (no result: Mtb bLac sens, RecA splice inh, GDH-TPI counter-1, Rv3671c inh, UGM FP inh)
COc1ccc(-c2ccc(C(=O)NCCN(C)C)c3occc23)c(C)c1	Mtb FBA inh 33 (no result: Mtb bLac sens, RecA splice inh, Rv3671c inh, UGM FP inh) | Mtb FBA inh conf 33 | GDH-TPI counter-2 25
C/C=C(/C)C(=O)O[C@@H]1Cc2c(ccc3ccc(=O)oc23)OC1(C)C	Mtb FBA inh 45.1 (no result: RecA splice inh) | Mtb FBA inh conf 68.4 | GDH-TPI counter-2 42.5
O=[N+]([O-])c1ccc(S(=O)(=O)Nc2ccc(-c3ccccc3)cc2)cc1	none (no result: Mtb bLac sens, RecA splice inh, Rv3671c inh, UGM FP inh)
Cc1ccc(N2CC(=O)N(NC(=O)c3sc4nc(C)cc(C)c4c3N)CC2=O)cc1	Mtb FBA inh 48 | Mtb FBA inh conf 59 | GDH-TPI counter-2 47
Cc1ccc(-c2cc(-c3ccccc3)c(C#N)c(N)n2)o1	Mtb FBA inh 28.5 | Mtb FBA inh conf 148.4 | GDH-TPI counter-2 125.3
CCCCCCc1c(C)c2ccc(OCC(=O)N[C@@H](Cc3ccccc3)C(=O)O)cc2oc1=O	Mtb FBA inh 73.4 | Mtb FBA inh conf active | GDH-TPI counter-2 active
CC(=O)NCCNc1nc2cc(-c3cscc3C)sc2c(=O)n1C	none (no result: Mtb bLac sens, RecA splice inh, Rv3671c inh, UGM FP inh)
CN1C(=O)c2ccc(NC(=O)c3cccc(N4C(=O)CCC4=O)c3)cc2C1=O	Mtb FBA inh 28.4 | Mtb FBA inh conf 81.5 | GDH-TPI counter-2 92.5
CC1(C)Cc2c(cnn2-c2ccc(F)cc2)C(NC(=O)C2=CC(=O)CC(C)(C)O2)C1 (stereo unspecified)	none (no result: Mtb bLac sens, RecA splice inh, Rv3671c inh, UGM FP inh)
COc1c2ccc(C(=O)NCc3cc(C(F)(F)F)cc(C(F)(F)F)c3)cc2nn1C	Mtb FBA inh 46 | Mtb FBA inh conf 97 | GDH-TPI counter-2 73
COc1ccc(-c2nnc(-c3ccc(F)cc3)o2)cc1	none
COc1cc(NCc2ccccc2O)c2ncccc2c1	none (no result: Mtb bLac sens, Rv3671c inh, UGM FP inh)
Cc1csc2ncc(C(=O)Nc3ccon3)c(=O)n12	Mtb FBA inh 54.8 | Mtb FBA inh conf 123.9 | GDH-TPI counter-2 105.0
Cc1oc2c(C)c3oc(=O)c(CCC(=O)NCCN4CCOCC4)c(C)c3cc2c1C	none
O=C(/C=C/c1ccc(Cl)cc1Cl)OCC(=O)N1CCCC1	none (no result: RecA splice inh)
CCS(=O)(=O)Nc1c(C(=O)O)[nH]c2ccccc12	Mtb FBA inh 45.9 | Mtb FBA inh conf 76.2 | GDH-TPI counter-2 63.3
C[C@H](NC(=O)c1ccco1)C(=O)OCC(=O)N1CC(=O)Nc2ccccc21	none (no result: RecA splice inh)
